From PubChem BioAssay (EPA / NIEHS)
Calls of active or inactive are those of the source. Rule for the calls: active = hit-call score of the fitted dose curve at least 0.9, where 1 is the maximum; inactive = score below 0.9.

Legend:
[1] = read-out: Human Leukocyte Antigen - DR isotype (HLADR), HLA-DRA (gene 3122); test: BSK_BE3C_HLADR: BioMAP Diversity Plus: BE3C Assay for Human Leukocyte Antigen - DR isotype (HLADR) Biomarker Activity (AID 2283032); conditions: primary human bronchial epithelial cells; actives raise or lower the signal
Procedure, shortened: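 Human primary bronchial epithelial cells in the BE3C system were exposed to chemicals for 24 h, after which HLA-DR levels were quantified by ELISA. Activity was fitted bidirectionally, gain or loss of signal, against DMSO as negative control and baseline.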

[2] = read-out: Vascular cell adhesion molecule 1 (VCAM1), VCAM1 (gene 7412); test: BSK_4H_VCAM1: BioMAP Diversity Plus: 4H Assay for Vascular cell adhesion molecule 1 (VCAM1) Biomarker Activity (AID 2283033); conditions: primary human endothelial cells (HUVEC); actives raise or lower the signal
Procedure, shortened: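 Primary human umbilical vein endothelial cells were exposed to chemicals for 24 h, after which VCAM-1 was quantified by ELISA. Responses were fitted bidirectionally against DMSO as negative control and activity baseline.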

[3] = read-out: Interferon-gamma inducible Protein 10 (IP10), CXCL10 (gene 3627); test: BSK_BE3C_IP10: BioMAP Diversity Plus: BE3C Assay for Interferon-gamma inducible Protein 10 (IP10) Biomarker Activity (AID 2283034); conditions: primary human bronchial epithelial cells; actives raise or lower the signal
Procedure, shortened: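 Human primary bronchial epithelial cells were exposed to chemicals for 24 hours, after which IP-10 levels were measured by ELISA. Data were fitted bidirectionally against DMSO, which served as the negative control and activity baseline.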

[4] = read-out: Monokine induced gamma interferon (MIG), CXCL9 (gene 4283); test: BSK_BE3C_MIG: BioMAP Diversity Plus: BE3C Assay for Monokine induced gamma interferon (MIG) Biomarker Activity (AID 2283035); conditions: primary human bronchial epithelial cells; actives raise or lower the signal;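 note: MIG protein measured by ELISA in BE3C cultures after 24 h of dosing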
Procedure, shortened: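 ELISA read-out of MIG in human lung bronchial epithelial primary cultures, 24 h post-dosing. Bidirectional curve fit vs DMSO baseline.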

[5] = read-out: Transforming growth factor beta 1 (TGFb1), TGFB1 (gene 7040); test: BSK_BE3C_TGFb1: BioMAP Diversity Plus: BE3C Assay for Transforming growth factor beta 1 (TGFb1) Biomarker Activity (AID 2283036); conditions: primary human bronchial epithelial cells; actives raise or lower the signal
Procedure, shortened: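 Human primary bronchial epithelial cells (BE3C system) were dosed with chemical and TGF-b1 levels measured by ELISA at 24 h. Activity was fitted bidirectionally relative to DMSO negative control as baseline.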

[6] = read-out: Plasminogen activator inhibitor-1 (PAI1), SERPINE1 (gene 5054); test: BSK_BE3C_PAI1: BioMAP Diversity Plus: BE3C Assay for Plasminogen activator inhibitor-1 (PAI1) Biomarker Activity (AID 2283037); conditions: primary human bronchial epithelial cells; actives raise or lower the signal
Procedure, shortened: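 Human primary bronchial epithelial cells were exposed to chemical for 24 h, then PAI-1 was quantified by ELISA. Activity was fitted bidirectionally relative to the DMSO negative control baseline.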

[7] = read-out: urokinase plasminogen activator (uPA), PLAU (gene 5328); test: BSK_BE3C_uPA: BioMAP Diversity Plus: BE3C Assay for urokinase plasminogen activator (uPA) Biomarker Activity (AID 2283038); conditions: primary human bronchial epithelial cells; actives raise or lower the signal;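 note: uPA protein level quantified by ELISA in cell cultures; uPA read one day after compound addition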
Procedure, shortened: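 ELISA read-out of uPA in human lung primary bronchial epithelial cultures, 24 h post-dosing. Gain or loss of signal fitted bidirectionally relative to DMSO baseline; cytotoxicity checked in parallel cultures via SRB total protein stain.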

[8] = read-out: Urokinase-type plasminogen activator receptor (uPAR), PLAUR (gene 5329); test: BSK_BE3C_uPAR: BioMAP Diversity Plus: BE3C Assay for Urokinase-type plasminogen activator receptor (uPAR) Biomarker Activity (AID 2283039); conditions: primary human bronchial epithelial cells; actives raise or lower the signal;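 note: uPAR protein level measured by ELISA on the cells; cells exposed to compound for one day before measurement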
Procedure, shortened: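 Primary human bronchial epithelial cells were dosed with chemical and harvested 24 h later; uPAR was quantified by ELISA. Activity was fitted bidirectionally against DMSO as negative control and baseline.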

[9] = read-out: Interleukin-6 (IL6), IL6 (gene 3569); test: BSK_CASM3C_IL6: BioMAP Diversity Plus: CASM3C Assay for Interleukin-6 (IL6) Biomarker Activity for (AID 2283040); conditions: primary human coronary artery smooth muscle cells; actives raise or lower the signal
[10] = read-out: Tissue plasminogen activator (tPA), PLAT (gene 5327); test: BSK_BE3C_tPA: BioMAP Diversity Plus: BE3C Assay for Tissue plasminogen activator (tPA) Biomarker Activity (AID 2283041); conditions: primary human bronchial epithelial cells; actives raise or lower the signal
Procedure, shortened: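 Human primary bronchial epithelial cells were dosed with chemical and tPA biomarker levels measured by ELISA 24 hours later. Activity was fitted bidirectionally against DMSO as negative control and baseline.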

Measured: AC50

CCCCCCCCCCCCCCCCCC(=O)O
inactive: all assays above

Cc1ccc(C)c(O)c1C
inactive: all assays above

C1CCC(SSC2CCCCC2)CC1
active: [2] 20 µM
inactive: all other assays above

CCCCc1ccc2c(n1)[C@@H](c1ccc(OC)cc1C[C@H](C)C(=O)O)[C@H](C(=O)O)[C@H]2c1ccc2c(c1)OCO2
inactive: all assays above

CCNc1cccc(C)c1
inactive: all assays above

Nc1nc(N)c2nc(CNc3ccc(C(=O)N[C@@H](CCC(=O)O)C(=O)O)cc3)cnc2n1
inactive: all assays above

O=c1c(O)c(-c2ccc(O)c(O)c2)oc2cc(O)cc(O)c12
active: [1] 20 µM | [2] 26.9 µM | [9] 8.19 µM
inactive: all other assays above

O=c1[nH]cc(F)c(=O)[nH]1
inactive: all assays above

O=C(N[C@@H](Cc1ccccc1)[C@@H](O)C(=O)N1C[C@@H](O)[C@@H](O)C1)c1cc2cc(Cl)ccc2[nH]1
not listed: [2]
inactive: all other assays above

NC(=O)Cn1c(=O)cc(CCN2CCN(c3nccc4sccc34)CC2)c2ccc(F)cc21
not listed: [2]
inactive: all other assays above

Nc1ccccc1N
not listed: [2]
inactive: all other assays above

CN1CCN(Cc2cc(-c3ccc4[nH]c(=O)oc4c3)co2)[C@@H](c2ccc(F)cc2)C1
active: [10] 3.27 µM
inactive: all other assays above

CCOc1ccc2c(c1)C(C)=CC(C)(C)N2
not listed: [2]
inactive: all other assays above

O=C(OCCCCCOC(=O)c1ccccc1)c1ccccc1
not listed: [2]
inactive: all other assays above

O=[N+]([O-])C(CO)(CO)CO
inactive: all assays above

Cc1cccc([N+](=O)[O-])c1C
not listed: [2]
inactive: all other assays above

CC1(C)CC(N=C=O)CC(C)(CN=C=O)C1 (configuration not stated)
inactive: all assays above

CCCCOC(=O)CCCCCCCCC(=O)OCCCC
inactive: all assays above

COc1ccc(S(=O)(=O)N2C(=O)[C@@](c3ccccc3OC)(N3C[C@H](O)C[C@H]3C(=O)N(C)C)c3cc(Cl)ccc32)c(OC)c1
not listed: [2]
inactive: all other assays above

Cc1ccc(C)c(C)c1
not listed: [2]
inactive: all other assays above

CC(=O)OCCOCCOCCOC(C)=O
inactive: all assays above
